Results published in PubChem BioAssay (Tox21).
Where “and” joins values, the source holds several entries; their conditions need not be identical. Equal entries are not always repeated. Records with an inconclusive call do not appear. The source holds several records for some structures; these can differ, active in one and inactive in another. Calls of active or inactive are those of the source. Unless noted, calls come from the whole dose curve; as a rule, active = well fitted curve in the direction sought with a large enough effect in the repeat runs; inconclusive = weak or mixed curves; inactive = no such curve, though single readings can be large; an effect the other way counts as inactive or inconclusive.

Assays:
[1] = Caspase-3/7 induction in HepG2 cells by small molecules, qHTS assay (AID 1346978); note: nearly all actives have a fitted effect of over 15% in size; note: potency is the fitted concentration of half-maximal effect
Method in brief: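 Wild-type HepG2 cells (2,000/well) were settled 5 h at 37 C, 5% CO2, then exposed to compounds in DMSO for 17 h. Caspase-3/7 activity was read by luminescence 30 min after adding Caspase-Glo 3/7 reagent at room temperature.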

[2] = Caspase-3/7 induction in CHO-K1 cells by small molecules, qHTS cell viability counter screen (AID 1346979); note: nearly all actives have a fitted effect of over 35% in size; note: potency is the fitted concentration of half-maximal effect
Method in brief: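 Wild-type CHO-K1 cells (1,500/well) treated with compound after 5 h plating; after 16 h at 37C, viability read as CellTiter-Fluor fluorescence following 1 h reagent incubation, in the same wells as the caspase read.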

[3] = Caspase-3/7 induction in CHO-K1 cells by small molecules, qHTS assay (AID 1346980); note: nearly all actives have a fitted effect of over 15% in size; note: potency is the fitted concentration of half-maximal effect
Method in brief: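 Wild-type cells were seeded at 1,500 per well and settled 5 hr at 37 C, 5% CO2, then exposed to DMSO-dissolved compounds for 17 hr. Caspase-Glo 3/7 reagent was added, and luminescence was read after 30min at room temperature.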

[4] = Caspase-3/7 induction in HepG2 cells by small molecules, qHTS cell viability counter screen (AID 1346981); note: nearly all actives have a fitted effect of over 30% in size; note: potency is the fitted concentration of half-maximal effect
Method in brief: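 In this quantitative HTS counter screen, compounds delivered in DMSO were left on unmodified HepG2 cells for 16 hr at 37 C. Viability was then determined fluorometrically with CellTiter-Fluor, in parallel with caspase-3/7 induction in the same wells.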

[5] = target: Nuclear receptor subfamily 1 group I member 2 (Homo sapiens) (UniProt O75469); test: Human pregnane X receptor (PXR) small molecule agonists, qHTS assay (AID 1346982); note: nearly all actives have a fitted effect of over 35% in size; note: potency is the fitted concentration of half-maximal effect
Method in brief: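 Reporter HepG2 cells expressing PXR-Luc are cultured in charcoal-stripped FBS (5%), treated with compounds for 24 hr at 37 C, and assayed by ONE-Glo luminescence after 30 min at room temperature.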

[6] = target: Acetylcholinesterase (Homo sapiens) (UniProt P22303); test: Acetylcholinesterase (AChE) small molecule antagonists: colormetric cell-based qHTS assay (AID 1347395; calls by dose curve; note: nearly all actives have a fitted effect of over 30% in size; note: potency is the fitted concentration of half-maximal effect)
Method in brief: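 SH-SY5Y cells attached overnight, exposed to compound 30 min at 37 C, then given DTNB/acetylthiocholine; after 90 min at 37 C, colorimetric thiocholine read gives cellular AChE activity.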

[7] = target: Acetylcholinesterase (Homo sapiens) (UniProt P22303); test: Acetylcholinesterase (AChE) small molecule antagonists: enzyme-based qHTS assay (AID 1347397; calls by dose curve; note: nearly all actives have a fitted effect of over 55% in size; note: potency is the fitted concentration of half-maximal effect); settings: Potency: AChE enzyme activity inhibition; outcome: AChE enzyme activity inhibition
Method in brief: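 Tox21 library chemicals are tested in qHTS format against recombinant human AChE. The enzyme, dispensed at 50 mU/mL, sits with compound for 30 min at room temperature. A DTNB–acetylthiocholine cocktail follows, and colour is read after 10 min.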

[8] = target: Nuclear receptor subfamily 1 group I member 2 (Homo sapiens) (UniProt O75469); test: CYP3A4 induction through human pregnane X receptor (PXR) by small molecules, qHTS assay (AID 1346984); note: nearly all actives have a fitted effect of over 40% in size
Method in brief: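 Induction measured in HepG2-based DPX-2 cells co-expressing human PXR and a CYP3A4 promoter-driven luciferase. After a 24-hour compound exposure, cells received CYP3A4 luciferin substrate at 3uM final for 3 hours, and light output was then recorded.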

[9] = target: Nuclear receptor subfamily 1 group I member 2 (Homo sapiens) (UniProt O75469); test: Human pregnane X receptor (PXR) activation by small molecules, qHTS assay (AID 1346985); note: nearly all actives have a fitted effect of over 40% in size
Method in brief: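 DPX-2 cells (HepG2 co-transfected with a PXR response element and a CYP3A4-promoter luciferase construct) were seeded at 2,000 per well, rested 5 hr at 37C, then exposed to DMSO-dissolved compounds for 24 hr. Activation was read as luciferase luminescence.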

[10] = target: Acetylcholinesterase (Homo sapiens) (UniProt P22303); test: Acetylcholinesterase (AChE) small molecule antagonists: fluorescence cell-based qHTS assay (AID 1347398; calls by dose curve; note: nearly all actives have a fitted effect of over 50% in size; note: potency is the fitted concentration of half-maximal effect); settings: Potency: AChE activity; outcome: AChE activity
Method in brief: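 Cellular AChE inhibition: SH-SY5Y cells treated with test chemical for 30 min at 37 C, then acetylthiocholine hydrolysis followed over 40 min at room temperature via thiocholine-reactive Thiolite Green fluorescence (490/520 nm).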

Measured: Potency

Sequence of Nuclear receptor subfamily 1 group I member 2 (Homo sapiens) (O75469 whole entry, looked up): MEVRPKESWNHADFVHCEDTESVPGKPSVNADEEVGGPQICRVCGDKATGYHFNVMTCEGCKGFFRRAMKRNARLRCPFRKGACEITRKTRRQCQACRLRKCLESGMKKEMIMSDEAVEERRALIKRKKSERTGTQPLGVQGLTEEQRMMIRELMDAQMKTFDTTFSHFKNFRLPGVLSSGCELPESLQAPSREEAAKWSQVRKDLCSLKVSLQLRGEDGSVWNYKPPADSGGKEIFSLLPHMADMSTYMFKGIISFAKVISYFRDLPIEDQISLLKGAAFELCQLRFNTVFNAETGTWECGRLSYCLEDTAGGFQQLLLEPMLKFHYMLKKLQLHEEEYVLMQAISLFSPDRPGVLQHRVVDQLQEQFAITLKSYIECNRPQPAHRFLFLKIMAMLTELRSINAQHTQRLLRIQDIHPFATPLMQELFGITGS
Sequence of Acetylcholinesterase (Homo sapiens) (P22303 whole entry, looked up): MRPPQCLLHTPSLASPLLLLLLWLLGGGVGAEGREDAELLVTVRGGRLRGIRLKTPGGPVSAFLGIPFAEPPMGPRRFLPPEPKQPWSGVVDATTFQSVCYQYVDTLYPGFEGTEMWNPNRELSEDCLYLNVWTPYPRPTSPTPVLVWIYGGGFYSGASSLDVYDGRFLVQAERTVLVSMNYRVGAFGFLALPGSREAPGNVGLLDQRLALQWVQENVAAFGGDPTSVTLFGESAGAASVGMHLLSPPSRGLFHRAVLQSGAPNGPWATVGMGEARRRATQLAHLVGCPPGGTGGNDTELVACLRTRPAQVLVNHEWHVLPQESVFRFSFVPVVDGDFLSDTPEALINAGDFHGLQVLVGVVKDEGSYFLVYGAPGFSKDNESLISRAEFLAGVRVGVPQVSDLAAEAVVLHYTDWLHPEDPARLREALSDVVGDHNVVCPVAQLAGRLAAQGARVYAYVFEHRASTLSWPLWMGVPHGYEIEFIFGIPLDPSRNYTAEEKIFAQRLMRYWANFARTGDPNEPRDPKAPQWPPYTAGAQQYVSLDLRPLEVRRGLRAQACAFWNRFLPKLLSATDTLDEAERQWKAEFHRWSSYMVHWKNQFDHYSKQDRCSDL

O=C(NCNC(=O)NC1C(=O)NC(=O)N1CO)NC1C(=O)NC(=O)N1CO (stereo not drawn)
inactive: [1] | [2] | [3] | [4]

CC(Cl)C(=O)O (stereo not drawn)
not listed: [8] | [9] | [10]
inactive: all other assays above

O=C(CCl)CCl
active: [2] 50.3 µM and 30.6 µM | [5] 56.5 µM and 61.1 µM
inactive: [1] | [3] | [4] | [6] | [7]

CC[N+]1(C)CCCC(OC(=O)C(O)(c2ccccc2)c2ccccc2)C1 (stereo not drawn)
inactive: all assays above

C[C@@H]1C[C@@H]([C@H](O)CC2CC(=O)NC(=O)C2)C(=O)[C@@H](C)C1
active: [2] 24.2 nM and 68.6 nM and 188 nM | [4] 121 nM and 1.72 µM and 750 nM
inactive: [1] | [3]

CCC1(CC)C(=O)NC(=O)NC1=O
inactive: all assays above

CC1(C)[C@H](C(=O)O[C@H](C#N)c2cccc(Oc3ccccc3)c2)[C@@H]1C=C(Br)Br
inactive: [1] | [2] | [3] | [4]

CCCC[N+]1(C)[C@@H]2CC(OC(=O)[C@H](CO)c3ccccc3)C[C@H]1[C@@H]1O[C@@H]12 (stereo partly drawn)
not listed: [6]
inactive: all other assays above

CCCC1CCCCN1 (stereo not drawn)
inactive: all assays above

C=CCN1C[C@H](C)N([C@H](c2ccc(C(=O)N(CC)CC)cc2)c2cccc(OC)c2)C[C@H]1C
active: [5] 11.9 µM
not listed: [6] | [9]
inactive: all other assays above

Clc1ccc(Cl)c(Cl)c1
inactive: [1] | [2] | [3] | [4]

CCOP(=S)(OCC)SCSc1cc(Cl)ccc1Cl
not listed: [8] | [9]
inactive: all other assays above

Nc1cccc2ccccc12
active: [5] 48.9 µM and 61.1 µM
not listed: [8] | [9] | [10]
inactive: all other assays above

C=CCOCC1CO1 (stereo not drawn)
not listed: [8] | [9]
inactive: all other assays above

Cc1cnc(C2=NC(C)(C(C)C)C(=O)N2)c(C(=O)O)c1 (stereo not drawn)
not listed: [8] | [9]
inactive: all other assays above

O=[N+]([O-])c1cc(Cl)c(Cl)cc1Cl
not listed: [8] | [9]
inactive: all other assays above

CC(C)(C)CC(C)(C)c1ccc(O)cc1
31.7 µM (active) and inactive: [10]
19.3 µM (active) and inactive: [5]
39.9 µM (active) and inactive: [6]
inactive: [7]
active: [1] 51.4 µM | [2] 50 µM | [3] 51.4 µM | [4] 61.1 µM

CC(C)(c1ccccc1)c1cc(-n2nc3ccccc3n2)c(O)c(C(C)(C)c2ccccc2)c1
not listed: [8] | [9]
inactive: all other assays above

Clc1ccc2ccccc2c1
not listed: [8] | [9]
inactive: all other assays above

CCCCCCCCn1sccc1=O
inactive: [3] | [6] | [7] | [10]
active: [1] 25.5 µM | [2] 12.2 µM and 11.4 µM | [4] 68.7 µM and 50.9 µM | [5] 21.7 µM and 4.04 µM

C1CCNCC1
not listed: [8] | [9]
inactive: all other assays above

COC1=CC(=O)O[C@@H](/C=C/c2ccc3c(c2)OCO3)C1
not listed: [8] | [9] | [10]
inactive: all other assays above

CC(C)(C)OOC(C)(C)CCC(C)(C)OOC(C)(C)C
not listed: [8] | [9] | [10]
inactive: all other assays above

CC(C)C1(C)N=C(c2ncccc2C(=O)O)NC1=O (stereo not drawn)
not listed: [8] | [9]
inactive: all other assays above

Cc1cccc(C)c1NC1=NCCCS1
not listed: [8] | [9] | [10]
inactive: all other assays above

Cc1nc(N(C)C)nc(OC(=O)N(C)C)c1C
active: [6] 11.2 µM | [7] 10 µM | [10] 11.2 µM
not listed: [8] | [9]
inactive: all other assays above

CCOC(=O)C1OC1(C)c1ccccc1 (stereo not drawn)
not listed: [8] | [9] | [10]
inactive: all other assays above

CC(Oc1cccc(Cl)c1)C(=O)O (stereo not drawn)
not listed: [8] | [9]
inactive: all other assays above
